Screening results: PubChem BioAssay, Broad Institute
Sampled rows, rich in hits. Any-hit rate of the full collection: about 2.5%.
U2OS ROS induce: ROS inducers in U2OS cancer cells, primary screen, cell-based, H2DCF-DA fluorescence; ROS induction (% of piperlongumine), % at 10 µM; U2OS ROS induction; 46,000 compounds, 2% hits; in the data active = ROS induction above about 79%, passing the limit was not always enough; inconclusive = no clear call, values can overlap the other calls;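 also: 0% = DMSO vehicle median and 100% = reference compound median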
MITF inhib: inhibitors of MITF, primary screen, MITF inhibitor project, cell-based, luminescence; AID 2240, 2010; inhibition, % (test concentration not listed); 37,000 compounds, 0.28% hits; TRPM1 promoter luciferase, 24 h; in the data active = inhibition above about 85%; inconclusive = no clear call, values can overlap the other calls; inactive = below about 68%;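 also: human melanocyte line stably carrying TRPM1 promoter luciferase reporter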
YB-1 expr inh: inhibitors of YB-1 gene expression, primary screen, cell-based, fluorescence; U2OS, qRT-PCR YB-1 vs CDIP delta delta Cp, 16 h; hits give high values; zero = DMSO, each unit about twofold; delta delta Cp (YB-1 minus CDIP) (test concentration not listed); 30,000 compounds, 0.37% hits;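 active = delta delta Cp rounded down to an integer at or above 3, about 3 SD of DMSO wells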;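 also: higher means less YB-1 transcript or more CDIP transcript relative to DMSO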
BJeLR viability: BJeLR cell viability loss, primary screen, luminescence, CellTiterGlo ATP | AID 2275, 2010 | viability loss activity score, % (test concentration not listed) | BJeLR fibroblasts viability, 48 h; HRASV12, hTERT and SV40 LT/ST transformed | 30,000 compounds, 0.64% hits; in the data active = viability loss activity score above about 50%; inconclusive = no clear call, values can overlap the other calls; inactive = below about 35%;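 also: higher score means fewer live cells and less ATP luminescence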
Numbers without * were called inactive; ? = inconclusive; . = no result shown.

SMILES	U2OS ROS induce	MITF inhib	YB-1 expr inh	BJeLR viability
CCOc1ccc(NC(=O)CN(Cc2ccccc2)S(=O)(=O)c2ccc(C)cc2)cc1	15	.	.	1
COC(=O)c1[nH]c2c(c1C)C(=O)CC(c1ccccc1)C2 (stereo not drawn)	.	.	.	60*
Cc1ccc(NC(=O)CSc2nc(-c3ccccc3)c(-c3ccccc3)[nH]2)c(C)c1	.	11	.	.
C[C@H]1CN([C@@H](C)CO)C(=O)c2cc(NC(=O)C3CC3)ccc2O[C@H]1CN(C)CC1CC1	-25	2	13*	-4
CC(C)CCOc1ccc(C(=O)C(CN2CCOCC2)c2ccccc2)cc1 (stereo not drawn)	25	.	.	78*
CCCNC(=O)c1cnn2c(C)c(Cc3ccccc3)c(C)nc12	8	.	.	-2
O=C1c2ccccc2C(=O)N1CN1CCCCC1	-12	.	.	2
C[C@H](CO)N1C[C@H](C)[C@H](CN(C)S(=O)(=O)c2ccc(Cl)cc2)Oc2ccc(NC(=O)C3CC3)cc2CC1=O	123*	17	-0.22	.
O=C(Nc1ccccc1)c1ccc(CSc2nnc(-c3ccncc3)n2-c2ccccc2)cc1	109*	33	.	.
C[C@H](CO)N1C[C@H](C)[C@H](CN(C)S(=O)(=O)c2ccc(Cl)cc2)Oc2ccc(NC(=O)Cn3cnnn3)cc2CC1=O	126*	-5	0.051	.
O=C1CCCN2C(=N1)SC(=S)N2CN(Cc1ccccc1)Cc1ccccc1	5	.	.	-3
CC1(C)CC[C@@]2(C(=O)O[C@@H]3O[C@H](CO)[C@@H](O)[C@H](O)[C@H]3O)C(C1)C1=CCC3[C@@]4(C)CC[C@@H](O[C@@H]5O[C@H](CO)[C@@H](O)[C@H](O)[C@H]5O[C@@H]5O[C@H](CO)[C@@H](O)[C@H](O)[C@H]5O)C(C)(C)C4CC[C@@]3(C)[C@]1(C)C[C@H]2O (stereo partly drawn)	-15	-4	0.15	-4
C[C@H]1CN([C@@H](C)CO)C(=O)CCCn2nncc2CO[C@@H]1CN(C)CC1CC1	71	.	-0.081	.
O=C(CCN1C(=O)COc2ccccc21)NC1CCCCCC1	-5	.	.	-2
Clc1ccc(CO/N=C(\Cn2ccnc2)c2ccc(Cl)cc2Cl)c(Cl)c1	35	93*	-0.56	-10
O=C1N(CCS(=O)(=O)c2ccccc2)Cc2ccccc2[C@@H]2OC(c3ccc(OCCCO)cc3)=N[C@]12CCS(=O)(=O)c1ccccc1	96*	.	0.41	.
COC(=O)c1ccc(OC)c(Br)c1	7	.	.	-6
C=CCNC(=O)[C@@H]1[C@H]2C(=O)O[C@H](c3ccccc3)[C@H](c3ccccc3)N2[C@H](c2ccc(OCCO)cc2)[C@@]12C(=O)N(C(=O)OCCOC)c1ccc(C#Cc3ccc(OC)cc3)cc12	9	.	0.59	.
COCCOC(=O)N1C(=O)[C@@]2(c3cc(C#CC4=CCCCC4)ccc31)[C@H](c1ccccc1OCCO)N1[C@H](c3ccccc3)[C@H](c3ccccc3)OC(=O)[C@H]1[C@@H]2C(=O)NC[C@H](O)c1ccccc1	144*	.	-0.21	.
CC(=O)N1Cc2ccccc2C[C@@]2(N=C(c3ccc(OCCCO)cc3)O[C@H]2c2ccccc2)C1=O	79*	.	0.019	.
O=C1O[C@@H](c2ccccc2)[C@@H](c2ccccc2)N2[C@@H](c3ccc(OCCO)cc3)[C@]3(C(=O)Nc4ccc(C#CC5(O)CCCCCC5)cc43)[C@@H](C(=O)N3CCCCCCC3)[C@H]12	135*	.	-0.34	.
CC1C/C(=C/c2cccn2C)C(=O)/C(=C/c2cccn2C)C1 (stereo not drawn)	261*	.	.	-8
CCc1c(C)c(C#N)c2nc3ccccc3n2c1NCCC(C)C	157*	.	.	-3
C[C@@H]1CCCCO[C@@H](CN(C)S(=O)(=O)c2ccc(Cl)cc2)[C@@H](C)CN([C@H](C)CO)C(=O)c2cc(NS(=O)(=O)c3cccs3)ccc2O1	94*	20	0.38	.
C/C=C(/C)C(=O)O[C@H]1[C@H](OC(=O)/C=C/c2ccccc2)[C@@]23C(CC1(C)C)[C@]1(CCC4[C@@]5(C)CC[C@H](O[C@@H]6O[C@H](C(=O)O)[C@@H](O)[C@H](O[C@@H]7O[C@H](CO)[C@H](O)[C@H](O)[C@H]7O[C@@H]7O[C@@H](C)[C@H](O)[C@@H](O)[C@H]7O[C@@H]7OC[C@](O)(CO)[C@H]7O)[C@H]6O[C@@H]6O[C@H](CO)[C@H](O)[C@H](O)[C@H]6O)C(C)(C)C5CC[C@@]4(C)[C@]1(C)C[C@H]2O)O[C@H]3O (stereo partly drawn)	-48	90*	-0.43	80*
SMILES	U2OS ROS induce	MITF inhib	YB-1 expr inh	BJeLR viability
CC(C(=O)N1CCCCCC1)n1sc2ccccc2c1=O (stereo not drawn)	1	.	.	3
O=C(C(Cc1ccccc1Cl)C(=O)N1CCc2ccccc21)N1CCc2ccccc21	141*	11	-0.13	5
COc1ccc(C)cc1NC(=O)CSc1nnc(-c2ccc(C(C)(C)C)cc2)n1C	93*	31	.	.
CCN(CC)C(=S)Sc1ncnc2sc3c(c12)CCCC3	92*	15	-0.089	-3
C[C@H]1CN([C@@H](C)CO)C(=O)Cc2cc(NC(=O)NC3CCCCC3)ccc2O[C@@H]1CN(C)S(=O)(=O)c1cn(C)cn1	109*	1	-0.35	.
CCCN(C(=O)COc1cc(=O)n(C)c2ccccc12)c1ccccc1C	.	.	.	-2
C[C@H](CO)N1C[C@H](C)[C@H](CN(C)Cc2ccc(Oc3ccccc3)cc2)Oc2ccc(NC(=O)Cc3ccccc3)cc2C1=O	2	25	-0.27	2
O=C(/C=C/c1ccco1)N1CCN(C(c2ccccc2)c2ccccc2)CC1	.	.	.	-1
c1ccc(C2=NC3(CCCC3)N=C2c2ccccc2)cc1	.	.	.	2
O=C(C1CCCO1)N1N=C(c2c(-c3ccccc3)c3cc(Cl)ccc3[nH]c2=O)CC1c1ccco1 (stereo not drawn)	178*	8	.	.
C[C@H](CO)N1C[C@H](C)[C@H](CN(C)Cc2ccc(-c3ccccc3)cc2)Oc2c(NC(=O)c3ccncc3)cccc2C1=O	63	6	-0.22	.
COc1ccc(CN(CCC(c2ccccc2)c2ccco2)C(C)=O)cc1 (stereo not drawn)	-2	.	.	7
C[C@H](CO)N1C[C@H](C)[C@H](CN(C)C(=O)Nc2ccc(F)cc2)Oc2ccc(NS(=O)(=O)c3ccc(Cl)cc3)cc2CC1=O	89*	-1	-0.0093	.
CCN(CC)c1ccc(C=C2C(=O)c3ccccc3C2=O)c(OC)c1	.	.	.	0
CC(=O)O[C@@H]1C=C[C@@]2(C)C(C[C@@H](OC(C)=O)[C@@]3(C)C4=CC(=O)O[C@@H](c5ccoc5)[C@]4(C)CCC23)C1(C)C (stereo partly drawn)	12	91*	-0.45	34
CCC(C)NC(=O)CN1CCN(Cc2ccc(Cl)cc2)C1=O (stereo not drawn)	.	.	.	0
COc1ccc2[nH]c3c(=O)n(CCN4CCC(Cc5ccccc5)CC4)cnc3c2c1	18	.	.	0
O=C(CC(c1ccccc1)C1C(=O)NC(=S)NC1=O)c1cccs1 (stereo not drawn)	.	.	.	-5
S=C(NCC(c1cccnc1)N1CCOCC1)Nc1ccccc1 (stereo not drawn)	.	.	.	-7
COc1ccc(OCC(O)CNC(=O)c2cccnc2Oc2ccc(Cl)cc2)cc1 (stereo not drawn)	.	.	.	-3
C[C@@H]1CN([C@H](C)CO)C(=O)c2cc(NC(=O)C3CCCCC3)ccc2O[C@H]1CN(C)Cc1ccc(Oc2ccccc2)cc1	9	-10	-0.0038	2
CC(C)NC(=O)N(C)C[C@H]1Oc2ccc(N(C)C)cc2CC(=O)N([C@@H](C)CO)C[C@@H]1C	-5	1	0.1	.
